Only some compounds are listed: those with a hit (about 6.4% of all), similar ones and a draw of the others.
RORgamma inh: inhibitors of mouse ROR gamma transcriptional activity; hit rate 5.4% among 310,000; AID 2551; P51450; Potency, µM (series often up to 53.6 µM), without a hit: top-dose activity change, negative = inhibition, actives largely listed as inhibitors; Drosophila S2 Gal4-RORgamma UAS-luciferase reporter, 20 h; note: nearly all actives have a fitted effect of over 60% in size
Target sequence (P51450 whole entry, looked up, the tested form may be a part): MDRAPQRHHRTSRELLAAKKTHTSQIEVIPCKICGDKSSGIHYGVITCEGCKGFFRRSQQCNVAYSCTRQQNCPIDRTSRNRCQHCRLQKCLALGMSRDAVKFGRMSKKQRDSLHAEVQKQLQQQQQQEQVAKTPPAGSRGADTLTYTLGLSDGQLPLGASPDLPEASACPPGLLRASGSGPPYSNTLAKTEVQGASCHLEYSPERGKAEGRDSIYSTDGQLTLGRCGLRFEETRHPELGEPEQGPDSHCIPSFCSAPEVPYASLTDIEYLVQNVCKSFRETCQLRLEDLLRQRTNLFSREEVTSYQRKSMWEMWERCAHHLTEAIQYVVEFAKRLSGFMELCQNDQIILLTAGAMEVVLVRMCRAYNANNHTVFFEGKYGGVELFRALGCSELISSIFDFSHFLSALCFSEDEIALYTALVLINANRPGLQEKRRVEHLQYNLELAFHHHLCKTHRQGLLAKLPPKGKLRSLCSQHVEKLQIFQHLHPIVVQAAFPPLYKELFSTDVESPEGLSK
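Read-out: Photinus luciferase luminescence; inhibitors lower reporter signal. Insect Schneider cells with Gal4-ROR gamma fusion under metallothionein promoter, UAS reporter; 700 uM final copper sulfate induction, 20 hr, ambient temperature.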
KinaseGlo FLuc: Kinase-Glo luciferase inhibition (counter-screen). Kinase-Glo luciferase, ATP luminescence, 8 min. AID 1379. Potency, µM (doses to about 38.3 µM), inactives show top-dose activity change, negative = inhibition, actives largely listed as inhibitors. hit rate 0.28% among 200,000; note: nearly all actives have a fitted effect of over 60% in size
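Recombinant Kinase-Glo luciferase, 10 uM ATP (linear range), luciferin; imidazole pH 7.2 / KCl / MgCl2 / Tween / BSA buffer; 8 min RT; luminescence.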
Gal4-VP16 FLuc: inhibits Gal4-VP16 luciferase reporter, ROR gamma counter-screen | Drosophila S2 Gal4-VP16 UAS-luciferase, luminescence, 20 h | Potency, µM (doses to about 53.6 µM), without a hit: at the top dose activity, negative = inhibition, usual class: inhibitors | hit rate 3.5% among 310,000 | AID 2546;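 note: Gal4-VP16 expression switched on by copper sulfate through the metallothionein promoter; nearly all actives have a fitted effect of over 50% in size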
Starred values were filed as active, the others as inactive; u = inconclusive; x = no result shown; [ ] = remark or other dose. Calls come from the whole dose curve; as a rule, active = well fitted curve in the direction sought with a large enough effect; inconclusive = small, poorly fitted or top-dose-only effect, or another doubt; inactive = no such curve, though single readings can be large; an effect the other way counts as inactive or inconclusive. % is set by controls: 0 for no effect and ±100 for the full control effect; potency is the fitted concentration of half-maximal effect.

SMILES | RORgamma inh | KinaseGlo FLuc | Gal4-VP16 FLuc
Cc1sc(N/N=C/c2cccs2)nc1-c1ccccc1 | 7.1µM* | 1% | 10µM*
O=C(COc1cccc(Cl)c1)Nc1cc(S(=O)(=O)N2CCOCC2)ccc1N1CCOCC1 | 27% | x | 2%
CCOC(=O)Cc1csc(NC(=O)Cc2ccc([N+](=O)[O-])cc2)n1 | 1% | -2% | 1%
Cc1cccc(N=Cc2[nH]c3ccc(Br)c(Cl)c3c2O)c1 | -18% | -4% | u
O=C(CCC(=O)Nc1ccc(Br)cc1)N/N=C/c1cc([N+](=O)[O-])ccc1O | -34% | 6% | -23%
CSc1ccccc1NS(=O)(=O)c1cccc2nonc12 | 11µM* | x | -18%
O=C(NC(=S)NCc1ccccc1)c1cccnc1 | 11µM* | -1% | u
CCC(=O)C1CCCN(C(=O)c2ccc(OC3CCN(C(=O)CCOC)CC3)cc2)C1 (stereo unspecified) | 4% | x | 12%
CCCCNC(=S)Nc1ccc(SC(F)F)cc1 | 14% | -1% | 1%
Cc1onc(-c2ccccc2Cl)c1C(=O)NC(=S)NCc1cccnc1 | 25% | 1% | -16%
Cc1cc(N/N=C/c2ccc3c(c2)OCO3)nc2ccccc12 | 13µM* | x | -11%
O=C(Nc1nnc(CCS(=O)(=O)c2ccc3ccccc3c2)s1)c1ccc([N+](=O)[O-])cc1 | 10% | 0% | 4%
CC1CCCCN1CCNC(=O)c1ccc2c(=O)n(CCc3ccccc3)c(=O)[nH]c2c1 (stereo unspecified) | 4% | -4% | -3%
COc1ccc(C(=O)NCCCN=C2NS(=O)(=O)c3ccccc32)cc1 | 14% | x | -2%
CNC(=S)N/N=C(\C)c1ccc(C(C)(C)C)cc1 | 1.1µM* | -3% | 0.89µM*
O=C(N/N=C/c1cccnc1)c1ccccc1[N+](=O)[O-] | -3% | 3% | 1%
CC(=O)N1CCN(C)CC1 | -2% | 0% | 0%
O=C(Nc1ccc(F)cc1F)c1cncc(Br)c1 | -2% | 0% | -19%
CCN(CC)CCn1c(NCc2nc3ccccc3n2Cc2ccccc2)nc2ccccc21 | 11µM* | 1% | u
O=C(N/N=C/c1ccc(Cl)cc1)c1ccc2c(c1)OCO2 | -16% | x | 6%
CCOC(=S)SCc1cn2ccccc2n1 | u | 1% | 4%
COc1ccc(-c2nnc(SCC(=O)c3ccc(O)cc3O)o2)cc1 | 5.6µM* | x | u
C/C(=N\Nc1nc2ccc(Cl)cc2o1)c1ccccc1 | 2.5µM* | x | u
CCn1c(=O)c(C(=O)NCc2ccccc2)c(O)c2ccccc21 | u | x | 16µM*
CC1(C)C(O)=C(c2nc3ccccc3[nH]2)C(=N)N1c1ccccc1 | 1.8µM* | -1% | 11µM*
SMILES | RORgamma inh | KinaseGlo FLuc | Gal4-VP16 FLuc
COC(=O)Nc1ccc(S(=O)(=O)N2CCC(C(=O)N3CCCC(C)C3)CC2)cc1 (stereo unspecified) | -8% | 3% | 1%[10 µM]
COc1ccc(CNC(=S)NC2CCCC2)cc1 | 8.9µM* | 7% | 7.9µM*
CCOC(=O)N1CCN(C2=C(NS(=O)(=O)c3ccccc3)C(=O)c3ccccc3C2=O)CC1 | -38% | x | -11%
CC(C)c1ccc(NC(=S)N2CCN(Cc3ccccc3)CC2)cc1 | 7.9µM* | -4% | u
CC(C)c1nn2c(=O)cc(COc3cccc(NC(=O)c4ccco4)c3)nc2s1 | -12% | x | -7%
CCCC(=O)NC(C)C(c1cccs1)N1CCN(C)CC1 (stereo unspecified) | 22% | 2% | -6%
O=C(CC1NC(=S)NC1=O)c1ccc(Cl)cc1 (stereo unspecified) | -8% | x | -3%
COc1ccc(/C=C/C(=O)CC(O)(c2ccccc2)C(F)(F)F)cc1 (stereo unspecified) | 14µM* | 0% | u
Cc1nc2nc[nH]c2cc1Br | 0% | -3% | 0%
COc1ccc(-c2nc3ccccc3n2OCC(=O)O)cc1 | u | -27% | 13µM*
CC(NCc1ccc(-c2ccccc2)cc1)C(O)c1ccccc1 (stereo unspecified) | u | -1% | 2.8µM*
O=[N+]([O-])c1cc(CN(CCO)CCO)ccc1O | -3% | x | 3%
O=C(N/N=C/c1c[nH]c2ccccc12)c1sc2ccccc2c1Cl | u | -1% | u
CC(=O)Oc1ccc(N2C(=O)C3C4C=CC(CO)(O4)C3C2=O)cc1 (stereo unspecified) | 5µM* | -2% | u
CN(C)C(=O)COc1ncnc2sc(-c3ccccc3)cc12 | 18% | x | 17%
CCOC(=O)c1ccc(CNC(=O)c2cc(COc3ccccc3SC)on2)o1 | -1% | x | -11%
Cc1cnc(CNc2nc(-c3ccoc3)nc3ccccc23)cn1 | 10% | x | 3%
CSc1ncccc1C(=O)NCCc1ccccc1F | 15% | x | -8%
CCc1ccccc1OCC(=O)Nc1nc(-c2cccnc2)cs1 | 3.2µM* | -1% | 11µM*
Cc1c(Cl)cccc1NC(=S)NCCc1ccc(F)cc1 | 4.5µM* | x | 3.5µM*
COc1cccc2c1C(=N)c1c(O)c3c(c(O)c1C2=O)C[C@](O)(C(C)=O)C[C@@H]3O[C@H]1C[C@H](N)[C@@H](O)[C@H](C)O1 | x | -24%[7.66 µM] | x
COc1ccc(S(=O)(=O)Nc2ccc(-n3cccc3)cc2)cc1 | 11µM* | 1% | 11µM*
COc1ccc(C(=O)NC23CC4CC(CC(C4)C2)C3)cc1OC | -17%[1.91 µM] | x | 9%
CCCC(=O)c1ccc(N2CCC(C)CC2)c(F)c1 | 1% | -1% | -2%
Cc1ccc(C)c(OCC(=O)Nc2ccccc2C(=O)N2CCOCC2)c1 | -2% | x | -5%
SMILES | RORgamma inh | KinaseGlo FLuc | Gal4-VP16 FLuc
Cc1ccc(/C=C2/NC(=O)N(Cc3ccccc3)C2=O)s1 | -17% | -2% | -8%
COc1nc(NCCc2ccc(OC)c(OC)c2)nc(Nc2ccccc2)n1 | u | x | 14%
Cc1ncsc1CCOC(=O)c1ccc(Cl)cc1 | 7% | -2% | 2%[10 µM]
Cc1nc(NN)c2c3c(sc2n1)COC(C)(C)C3 | 13µM* | x | -21%
Fc1cccc2sc(Nc3nc4cc5c(cc4s3)OCCO5)nc12 | 5.6µM* | -3% | 11µM*
Cc1cc(C)nc(SCCc2cccc[n+]2C)n1 | x | -6%[7.66 µM] | x
C=CCN(CC=C)S(=O)(=O)c1ccc(NC(=O)COc2ccccc2OC)cc1 | u | -1% | 0%
O=C1CSc2ccc(C(=O)Nc3cccc(S(=O)(=O)Nc4ccc(Br)cc4)c3)cc2N1 | 16µM* | 0% | 10µM*
COc1nc(Cl)nc(Cl)c1Cl (tested in a mixture with another compound) | x | -6%[7.66 µM] | x
CC(=O)NCC(=O)NC1CCCc2c1cnn2-c1ccc(C(C)(C)C)cc1 (stereo unspecified) | u | x | -30%
Cc1ccc(NC(=O)CN(C)C(=O)Cc2c(Cl)cccc2Cl)cc1 | 3% | x | 1%
